In PubChem BioAssay (Tox21):
Unmarked numbers belong to inactive results. Results filed as inconclusive are left out. Where a call stands in place of a potency, no number is given. Activity calls are given as the source filed them. Unless noted, calls come from the whole dose curve.

Columns and labels:
[1] = target: Thyrotropin receptor (Homo sapiens) (UniProt P16473); assay: qHTS assay to identify small molecule agonists of the thyroid stimulating hormone receptor (TSHR) signaling pathway (AID 1224843); note: nearly all actives have a fitted effect of over 45% in size; note: potency is the fitted concentration of half-maximal effect
Outline: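 Cell line HEK293 with TSHR; density 800/well. Exposure 30 min RT. Readout HTRF cAMP (cAMP-d2/anti-cAMP-cryptate), 1 h RT before reading.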

[2] = qHTS assay to identify small molecule agonists of the hypoxia (HIF-1) signaling pathway - cell viability counter screen (AID 1224844); note: nearly all actives have a fitted effect of over 50% in size; note: potency is the fitted concentration of half-maximal effect
Outline: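 Luminescent ATP content (CellTiter-Glo, 30 min, room temperature) served as the viability measure in HRE-bla ME-180 cells exposed to compounds for 17 hrs in low-serum medium (0.5% dialyzed FBS).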

[3] = qHTS assay to identify small molecule agonists of H2AX (AID 1224845; active = well fitted activation curve with a large enough effect in the signal ratio in the repeat runs, not every such curve was filed as active; the % refers to the signal ratio; note: potency is the fitted concentration of half-maximal effect)
Outline: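 Wild-type CHO-K1 cells plated overnight, then exposed 3 hr at 37C to compounds at 15 concentrations (0.76% DMSO). Lysed, then HTRF anti-pH2AX(S139)-cryptate/anti-H2AX-d2 detection after 24 hr at room temperature; emissions 665 and 620 nm.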

[4] = qHTS assay to identify small molecule agonists of the hypoxia (HIF-1) signaling pathway (AID 1224846; active = well fitted activation curve with a large enough effect in the signal ratio in the repeat runs, not every such curve was filed as active; the % refers to the signal ratio)
Outline: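 Measured by blue/green FRET after loading CCF4-AM: beta-lactamase expressed from a hypoxia response element in ME-180 cells. Test agents were delivered in DMSO and left 17 hrs; cells had been plated 5 hrs earlier in low-serum (0.5% dialyzed FBS) medium.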

[5] = qHTS assay to identify small molecule agonists of H2AX - cell viability counter screen (AID 1224847); note: nearly all actives have a fitted effect of over 30% in size; note: potency is the fitted concentration of half-maximal effect
Outline: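 Counter-screen for viability: CellTiter-Glo ATP luminescence read after 3 h compound treatment (15-point titration, 0.76% DMSO final) of CHO-K1 cells at 37C, with 30 min room-temperature reagent incubation.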

[6] = qHTS RealTime-Glo MT Cell Viability Assay in HepG2 cells - 24 hour (AID 1224867; active = well fitted curve in the direction sought with a large enough effect in the repeat runs; an effect the other way counts as inactive or inconclusive; note: nearly all actives have a fitted effect of over 50% in size; note: potency is the fitted concentration of half-maximal effect)
Outline: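 HepG2 suspension premixed with RealTime-Glo reagents is plated at 600 cells per well and left 5 h at 37 C/5% CO2. Compounds in DMSO then go in, and bioluminescence reflecting viable cell number is recorded over 40 h.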

[7] = qHTS RealTime-Glo MT Cell Viability Assay in HEK293 cells - 32 hour (AID 1224868; active = well fitted curve in the direction sought with a large enough effect in the repeat runs; an effect the other way counts as inactive or inconclusive; note: nearly all actives have a fitted effect of over 50% in size; note: potency is the fitted concentration of half-maximal effect)
Outline: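 Reads taken at 0, 8, 16, 24, 32 and 40 h from the same wells. HEK293 cells (600/well) carried RealTime-Glo reagents from seeding, with compound added after a 5 h settle at 37 C.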

[8] = A CellTox Green Cytotoxicity Assay to monitor cytotoxicity in HEK293 cells - 0 hour (AID 1224869; active = well fitted curve in the direction sought with a large enough effect in the repeat runs; an effect the other way counts as inactive or inconclusive; note: nearly all actives have a fitted effect of over 50% in size)
Outline: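 Each value comes from one timepoint of a single continuous run in which HEK293 cells with CellTox Green were exposed to compound for up to 40 h at 37 C, dye fluorescence rising with cell death.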

[9] = qHTS assay to identify small molecule antagonists of the estrogen related receptor (ERR) signaling pathway from Tox21 library (AID 1224848; active = well fitted curve in the direction sought with a large enough effect in the repeat runs; an effect the other way counts as inactive or inconclusive; note: nearly all actives have a fitted effect of over 50% in size; note: potency is the fitted concentration of half-maximal effect)
Outline: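 Screening used an ERR reporter line supplied by NTP, exposed for 18 h at 37 C to library compounds delivered in DMSO. Signal was luciferase luminescence developed with ONE-Glo at room temperature for 30 min.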

[10] = qHTS assay to identify small molecule agonists of the estrogen related receptor (ERR) signaling pathway from Tox21 library (AID 1224849); settings: ERR reporter cell line, ONE-Glo luciferase, 18 h; at 92.4 µM (top of the series) unless noted; note: nearly all actives have a fitted effect of over 15% in size
Outline: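 We plated ERR reporter cells, waited 6 h, added compounds in DMSO by pin tool and incubated them 18 h at 37 C. ONE-Glo was then added and luminescence read after 30 min.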

Sequence of Thyrotropin receptor (Homo sapiens) (P16473 whole entry, looked up): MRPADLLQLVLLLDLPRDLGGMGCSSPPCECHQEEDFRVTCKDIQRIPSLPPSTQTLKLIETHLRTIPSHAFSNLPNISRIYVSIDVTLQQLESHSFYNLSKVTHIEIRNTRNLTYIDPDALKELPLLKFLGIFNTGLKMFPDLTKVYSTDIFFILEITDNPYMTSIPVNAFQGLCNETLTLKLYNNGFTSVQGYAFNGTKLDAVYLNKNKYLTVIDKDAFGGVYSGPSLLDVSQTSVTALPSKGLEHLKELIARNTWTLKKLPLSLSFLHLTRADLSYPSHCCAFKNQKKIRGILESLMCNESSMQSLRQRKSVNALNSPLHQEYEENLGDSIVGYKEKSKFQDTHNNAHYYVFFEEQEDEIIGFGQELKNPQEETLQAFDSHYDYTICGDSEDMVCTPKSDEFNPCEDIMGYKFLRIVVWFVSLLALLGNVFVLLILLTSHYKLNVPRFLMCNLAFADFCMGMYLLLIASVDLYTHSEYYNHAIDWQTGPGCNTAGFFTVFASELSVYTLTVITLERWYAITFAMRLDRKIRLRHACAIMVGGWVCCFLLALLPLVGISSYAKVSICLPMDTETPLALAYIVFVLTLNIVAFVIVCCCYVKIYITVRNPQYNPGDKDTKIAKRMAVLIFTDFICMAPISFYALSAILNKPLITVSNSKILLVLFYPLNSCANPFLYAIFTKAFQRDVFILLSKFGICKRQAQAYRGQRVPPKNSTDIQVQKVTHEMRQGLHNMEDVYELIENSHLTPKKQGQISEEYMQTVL

SMILES	Potency [1]	Potency [2]	Potency [3]	outcome [4]	Potency [5]	Potency [6]	Potency [7]	Potency [8]	Potency [9]	activity change, positive = activation [10]
N#CCC#N	inactive	inactive	89.8 µM (active)	inactive	inactive	inactive	inactive	inactive		
CCOS(C)(=O)=O	inactive	inactive	inactive	inactive	inactive	inactive	inactive	inactive		
COC(=O)C(C)N(C(=O)Cc1ccccc1)c1c(C)cccc1C (stereo unspecified)	27.3 µM (active)	inactive	inactive	inactive	inactive	inactive		inactive	30.6 µM (active)	-38.3%
Cl/C=C\Cl	inactive	inactive	inactive	inactive	inactive	inactive	inactive	inactive		
CC(C)=CCOc1c2occc2cc2ccc(=O)oc12	inactive	inactive	inactive	inactive	inactive		inactive	inactive	inactive	-9.71% [at 42.5 µM]
O=C(Nc1ccccc1)Nc1cnns1	inactive	inactive	inactive	inactive	inactive	inactive	27.5 µM (active)	inactive		-23.5%
COP(=S)(OC)Oc1ccc([N+](=O)[O-])cc1Cl	inactive	inactive	inactive	inactive	inactive	inactive	inactive	inactive		-29.5%
NNC(=O)c1cccnc1	inactive	inactive	inactive	inactive	inactive	inactive	inactive	inactive		
ClCC(Br)CBr (stereo unspecified)	inactive	inactive	inactive	inactive	inactive	inactive	inactive	inactive		
C=CC(=O)OC	inactive	inactive	inactive	inactive	inactive	inactive	inactive	inactive		
c1ccc(CN2CCNCC2)cc1	inactive	inactive	inactive	inactive	inactive	inactive	inactive	inactive		
O=C(O)c1ccccc1C(=O)Nc1cccc2ccccc12	inactive	inactive	inactive	inactive	inactive	inactive	inactive	inactive		
CCCN(CC1CC1)c1c([N+](=O)[O-])cc(C(F)(F)F)cc1[N+](=O)[O-]	6.86 µM (active)	inactive	inactive	inactive	inactive	inactive	inactive	inactive		
Clc1cccc2ccccc12	inactive	inactive	inactive	inactive	inactive	inactive	inactive	inactive		
CC1CC(CC2CCC(N)C(C)C2)CCC1N (stereo unspecified)	inactive	inactive	inactive	inactive	inactive	inactive	55.8 µM (active)	inactive		
CC1C(=O)C[C@]2(C(C)C)C[C@H]12 (stereo partly specified)	inactive	inactive	inactive	inactive	inactive	inactive	inactive	inactive		
C=CCC1([C@H](C)CCC)C(=O)NC(=O)NC1=O	inactive	inactive	inactive	inactive	inactive	inactive	inactive	inactive		
CNC(C)Cc1ccccc1OC (stereo unspecified)	inactive	inactive	inactive	inactive	inactive	inactive	inactive	inactive		

SMILES	Potency [1]	Potency [2]	Potency [3]	outcome [4]	Potency [5]	Potency [6]	Potency [7]	Potency [8]	Potency [9]	activity change, positive = activation [10]
CN1C(=O)NC(=O)C(C)(C2=CCCCC2)C1=O (stereo unspecified)	inactive	inactive	inactive	inactive	inactive	inactive	inactive	inactive		
CCC(Br)(CC)C(=O)NC(N)=O	inactive	inactive	inactive	inactive	inactive	inactive	inactive	inactive		
C=CC(=O)OC(C)(C)C	inactive	inactive	inactive	inactive	inactive	inactive	inactive	inactive		
CCCCNP(N)(N)=S	inactive	inactive	inactive	inactive	inactive	inactive	inactive	inactive		
Cn1cc[n+](C)c1 (tested in a mixture with another compound)	inactive	inactive	inactive	inactive	inactive	inactive	inactive	inactive		
CCCCCC[N+](=O)[O-]	inactive	inactive	inactive	inactive	inactive	inactive	inactive	inactive		
Clc1cc(Cl)c(Cl)c(Cl)c1	inactive	inactive	inactive	inactive	inactive	inactive	inactive	inactive		
c1ccoc1	inactive	inactive	inactive	inactive	inactive	inactive	inactive	inactive		
CC(C)O.CC(C)O.OCCN(CCO)CCO.OCCN(CCO)CCO.[Ti]	inactive	inactive	inactive	inactive		inactive	inactive	inactive		
Cc1cc(=O)[nH]o1	inactive	inactive	inactive	inactive	inactive	inactive	inactive	inactive		
CCCC(Cn1cncn1)c1ccc(Cl)cc1Cl (stereo unspecified)	inactive	inactive	inactive	inactive		inactive	21.9 µM (active)	inactive	30.6 µM (active)	-61.7%
COC(=O)C(Cl)C(=O)OC	inactive	inactive	inactive	inactive	inactive	inactive	inactive	inactive		
CC(=O)CCC(C)=O	inactive	inactive	inactive	inactive	inactive	inactive	inactive	inactive		
CC(C)(CCl)C(=O)Cl	inactive	inactive	inactive	inactive	inactive	inactive	inactive	inactive		
CCCN(CCCl)c1c([N+](=O)[O-])cc(C(F)(F)F)cc1[N+](=O)[O-]	1.93 µM (active)	inactive	inactive	inactive		inactive	inactive	inactive	inactive	-4.52%
CCC(C)(NC(=O)c1cc(Cl)c(C)c(Cl)c1)C(=O)CCl (stereo unspecified)	43.5 µM (active)	34.9 µM (active)	inactive		114 µM (active)	49.3 µM (active)	19.6 µM (active)	inactive	9.75 µM (active)	-68.6%
CCCCC(CC)COP(=O)(Oc1ccccc1)Oc1ccccc1 (stereo unspecified)	27.3 µM (active)	inactive	inactive	inactive		inactive	inactive	inactive		
Cc1ccccc1C(=O)Nc1cccc(OC(C)C)c1	inactive	27.5 µM (active)	inactive	inactive		inactive		inactive		
